# Measurements taken from PMC5540273 (PLoS ONE, 2017).
# Legend:
# Conditions in all cases: concentration: 1 μM, replicates: in singlicate; n = 1
# PRKX = system: PRKX
# PRP4 = system: PRP4
# PYK2 = system: T1, PYK2
# T1 construct: gene PTK2B
# QSK = system: QSK
# RAF1 = system: RAF1
# RET = system: RET
# RIOK1 = system: RIOK1
# RIOK2 = system: RIOK2
# RIOK3 = system: RIOK3
# RIPK1 = system: RIPK1
# 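Also: KINOMEscan kinase panel screen.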
SMILES,%Inh (PRKX) [%],%Inh (PRP4) [%],%Inh (PYK2) [%],%Inh (QSK) [%],%Inh (RAF1) [%],%Inh (RET) [%],%Inh (RIOK1) [%],%Inh (RIOK2) [%],%Inh (RIOK3) [%],%Inh (RIPK1) [%]
CCC(=O)c1c(-c2ccccc2)c2cc(Cl)ccc2c(=O)n1Cc1cc(S(C)(=O)=O)n(CC(F)F)n1,1,6,0,0,6,0,0,13,25,1
O=C(Nc1n[nH]c2nc(-c3ccccc3)c(Cl)cc12)C1CC1 [SB-734909],0,0,0,38,30,0,7,41,7,55
CCn1c(-c2nonc2N)nc2ccccc21 [SB-693162/GW549034],24,0,0,0,0,22,0,14,0,0
CC(C)(C)c1ccc(C(=O)Nc2cn3cc(-c4ccccc4)ccc3n2)cc1,3,19,0,0,0,0,2,14,22,0
CCCNC(=O)Nc1ccc(Oc2ncnc3ccn(C)c23)cc1,0,8,3,0,2,8,9,10,14,0
CCC(=O)c1c(-c2ccccc2)c2cc(Cl)ccc2c(=O)n1Cc1ccc(C(=O)O)cc1,0,0,0,0,26,0,6,0,23,0
Cc1cc(Nc2nc(-c3cccc(C)n3)nc3ccccc23)ccn1 [GW872411],0,0,14,0,0,0,0,0,0,0
CCC(=O)c1c(-c2ccccc2)c2cc(Cl)ccc2c(=O)n1Cc1cc(S(C)(=O)=O)n(CC(N)=O)n1,0,38,0,0,11,1,1,0,0,0
O=C(NCc1cccs1)c1cc(C(=O)c2c(Cl)cccc2Cl)c[nH]1 [GW823670],0,0,0,0,0,2,5,0,0,0
COc1cc(Nc2nccc(N3CCC(NC(=O)C(C)c4ccc(Cl)cc4)C3)n2)cc(OC)c1OC (stereo not shown) [GSK1379757],5,23,10,2,10,7,58,0,54,20
COc1cc2ncn(-c3cc(OCc4ccncc4)c(C(N)=O)s3)c2cc1OC [GSK336313],7,20,0,0,7,4,31,6,12,46
Cc1ccccc1COc1cc(-n2cnc3cc(Cl)ccc32)sc1C(N)=O [GW813349],0,19,4,0,0,7,23,27,13,16
COc1cc2ncn(-c3cc(OCCCc4ccccc4)c(C(N)=O)s3)c2cc1OC [GSK205189],3,0,5,0,0,0,26,0,12,0
CN(C)c1cc(-c2ccc3c(N)n[nH]c3c2)nc(N)n1 [GSK2219329],18,6,0,5,0,0,48,0,38,0
COc1cccc(C2=C(N(C)c3ccccc3)C(=O)NC2=O)c1 [SB-334865],25,41,8,1,12,17,39,0,0,0
COc1ccc(-c2cc3c(C)nc(N)nc3n([C@H]3CC[C@H](OCCO)CC3)c2=O)cn1,12,0,0,0,0,0,0,0,0,0
COc1cc2ncn(-c3cc(OCc4ccncc4Br)c(C(N)=O)s3)c2cc1OC [GW854278],26,0,7,2,7,20,38,14,39,3

SMILES,%Inh (PRKX) [%],%Inh (PRP4) [%],%Inh (PYK2) [%],%Inh (QSK) [%],%Inh (RAF1) [%],%Inh (RET) [%],%Inh (RIOK1) [%],%Inh (RIOK2) [%],%Inh (RIOK3) [%],%Inh (RIPK1) [%]
CN1C(=O)C(Nc2cc(Cl)c(O)c(Cl)c2)=C(c2ccc(Cl)cc2)C1=O [SB-404321],0,17,1,0,10,0,0,0,0,0
COc1ccc(CNC(=O)NC2CCN(c3ccnc(Nc4ccc(F)cc4)n3)C2)cc1 (stereo not shown) [GSK1379706],18,47,1,0,6,21,8,0,0,0
CN1C(=O)C(Nc2ccccc2)=C(c2ccccc2)C1=O [SB-300079],0,2,6,0,44,0,13,0,0,0
Cc1ccc(Oc2ccc(Nc3ncnc4cc[nH]c34)cc2C)cn1,2,46,9,13,5,8,100,0,24,0
COc1cccc(-n2cnc3c(N)ncnc32)c1 [SKF-97416],32,0,0,28,0,0,0,22,0,0
COc1ccc(Nc2nccc(N3CCC(NS(=O)(=O)c4ccc(NC(C)=O)cc4)C3)n2)cc1 (stereo not shown) [GSK1379729],2,14,0,11,18,28,38,9,29,28
CCCC(=O)Nc1n[nH]c2ncc(-c3cccc4ccccc34)cc12 [SB-642057],12,26,0,13,9,33,19,0,0,0
COc1cc2nccc(Nc3cccc(Oc4ccccc4)c3)c2cc1OC.Cl [GW284543],22,19,0,5,5,25,21,0,4,0
COc1cccc(C2=C(Nc3cccc(C(=O)O)c3)C(=O)NC2=O)c1 [SB-390770],7,49,0,0,11,17,14,6,0,0
CCS(=O)c1ccc(-c2coc3ccc(-c4nnc(C)o4)cc23)cc1 (stereo not shown),0,21,0,0,0,0,0,15,0,1
Cc1nnc(-c2ccc3ncn(-c4ccc(S(C)=O)cc4)c3c2)o1 (stereo not shown),3,0,12,0,0,7,6,11,20,4
COC(=O)c1c(-c2ccccc2)c2cc(C)ccc2c(=O)n1Cc1ccccc1,0,4,0,0,66,13,3,0,0,0
Cc1ccc(-c2ccc3c(ccc4sc5c(c43)NC[C@@H](C)N=C5N(C)C)n2)cn1,0,0,0,0,0,0,0,0,0,0
Cn1c(=O)c(F)c(Nc2ccc(I)cc2F)c2c(=O)n(OC[C@H](O)CO)cnc21,0,0,17,0,37,11,5,0,23,0
COC(=O)c1c(-c2ccccc2)c2cc(Br)ccc2c(=O)n1Cc1ccc(S(C)(=O)=O)cc1,28,0,6,0,27,16,0,19,0,0
CCS(=O)(=O)c1ccc(OC)c(Nc2ncc(-c3ccc(F)cc3)o2)c1.Cl [GW591947],0,16,11,0,9,13,22,0,29,10
Nc1nccc2scc(-c3ccc4c(c3)CCN4C(=O)Cc3ccccc3)c12 [GSK2576924],14,13,0,0,5,11,13,6,11,71
